Assay results reported in PubChem BioAssay.
A number with no mark means an inactive call.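 How the source made its calls, unless noted: active means fluorescence slope higher than the sample average by over 3 SD (cut at about -0.22 in these data, passing the limit was not always enough); inactive means the rest.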 Where a SMILES comes first, the peptide text is derived from it. The star is where a group is joined. Boc = CC(C)(C)OC(=O)*

These molecules were tested against Voltage-gated potassium channel subunit beta-2 (Rattus norvegicus) (UniProt P62483) (assay: inhibitors of rat Kvbeta2 reductase activity – biochemical, NADPH fluorescence, primary screen (AID 622;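 further: slope of raw intensity against log time taken from 70 to 1610 s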)). Conditions: recombinant KvBeta, 4-cyanobenzaldehyde reduction, at 10 µM, stronger effect = higher value.
Chain of Voltage-gated potassium channel subunit beta-2 (Rattus norvegicus) (P62483 whole entry, looked up): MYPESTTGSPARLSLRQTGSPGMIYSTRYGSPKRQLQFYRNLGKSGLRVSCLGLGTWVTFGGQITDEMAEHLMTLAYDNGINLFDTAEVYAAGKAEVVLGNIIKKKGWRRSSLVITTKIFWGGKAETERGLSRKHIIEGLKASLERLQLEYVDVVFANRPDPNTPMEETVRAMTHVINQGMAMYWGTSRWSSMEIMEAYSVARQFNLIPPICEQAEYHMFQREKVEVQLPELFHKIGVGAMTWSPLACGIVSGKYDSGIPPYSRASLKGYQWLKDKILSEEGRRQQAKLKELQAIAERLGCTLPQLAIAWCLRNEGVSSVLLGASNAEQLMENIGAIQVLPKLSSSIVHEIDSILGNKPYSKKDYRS

SMILES	fluorescence slope
Cc1nc2ccccc2c(=O)n1NC(=O)c1c(O)c2c(n(CC(C)C)c1=O)CCCC2	-0.558
CCN(CC)C(=O)C1=C(C)NC(=O)NC1c1c(F)cccc1Cl (stereo not given)	-0.521
COc1ccccc1OCc1ccc(C(=O)OCC2CCCO2)o1 (stereo not given)	-0.503
Cc1nc(CNS(=O)(=O)c2ccc3c(c2)OCCO3)cs1	-0.568
c1ccc(CC2CCN(Cc3nc(-c4ccccc4)no3)CC2)cc1	-0.456
CC(C)(C)OC(=O)N1CCCC1C(=O)N1CCCC1C(=O)N1CCCC1C(=O)O (stereo not drawn) (Boc-Pro-Pro-Pro-OH; configuration not given here)	-0.571
Cc1[nH]c(=O)[nH]c(=O)c1S(=O)(=O)N1CCN(c2cccc(Cl)c2)CC1	-0.567
Cc1csc(SCC(=O)NC(=O)NCc2ccccc2)n1	-0.407
O=C1CC(N2CCC(C(=O)N3CCCCC3)CC2)C(=O)N1 (stereo not given)	-0.554
COc1ccc(S(=O)(=O)NC2CCCCC2)c(C)c1C	-0.557
O=C(NCc1ccccn1)c1ccc2nc(-c3ccco3)c(-c3ccco3)nc2c1	-0.504
CN1CCCN(C(=O)c2cc(=O)[nH]c3ccccc23)c2nc3ccccc3nc21	-0.394
COc1cc2c(cc1OC)CN(C(=O)COc1ccc(C#N)cc1)CC2	-0.574
Cc1noc(C)c1C(=O)OCC(=O)Nc1ccccc1C(=O)NC(C)c1ccccc1 (stereo not given)	-0.414
CCc1c(C)nc(N2CCN(Cc3ccccc3)CC2)[nH]c1=O	-0.507
CCOc1ccc(CCNC(=O)CCc2nc(-c3ccc(OC)cc3)no2)cc1OCC	-0.529
O=C(O)CCCNS(=O)(=O)c1ccc(NCc2ccccc2)c(C(=O)O)c1	-0.343
CN1CCN(C(=O)c2ccccc2N(Cc2ccccc2)S(C)(=O)=O)CC1	-0.596
Cc1nc(=S)n(-c2ccccc2)[nH]1	-0.538
Cc1ccc(S(=O)(=O)Cc2ccc(C(=O)NCCCN3CCN(C)CC3)o2)cc1	-0.517

SMILES	fluorescence slope
COc1cccc(-n2c(C)nc3c(cnn3-c3ccc(Cl)cc3)c2=O)c1	-0.553
CC1(C)CC(=O)C(C=NCCc2ccc(S(N)(=O)=O)cc2)=C(O)C1	-0.426
Cc1oc(-c2ccccc2)cc1C(N)=O	-0.548
O=C(Nc1ccc(N2CCOCC2)c(F)c1)c1ccncc1	-0.451
COCn1c(COc2ccccc2)nc2ccccc21	-0.248
COc1ccc(OC)c(C2=NOC(C(=O)NCCN3CCOCC3)C2)c1 (stereo not given)	-0.62
Cc1cc(C(=O)Nc2cc(C)n(Cc3ccc(Cl)cc3)n2)no1	-0.483
Cc1cc(C(=O)CSCc2nnc3n(CCC(C)C)c(=O)c4ccccc4n23)c(C)n1C	-0.558
COc1ccc(-c2[nH]nc3c2C(c2ccccc2OC(=O)N2CCOCC2)C(C#N)=C(N)O3)cc1 (stereo not given)	-0.574
COC(=O)c1ccccc1NC(=O)Nc1cc(C)cc(C)n1	-0.504
CCOC(=O)C1CCCN(Cc2nc(N)nc(Nc3ccccc3)n2)C1 (stereo not given)	-0.57
COCC(=O)Nc1sc2c(c1C(=O)OC)C(C(=O)OC)CC2 (stereo not given)	-0.481
Cc1ccnc(NC(=O)CCC(=O)N(CC(=O)NC2CCCCC2)c2cccc(C)c2C)c1	-0.626
Cc1ccc(NC(=O)C2CCCN2C(=O)Oc2ccccc2)cc1 (stereo not given)	-0.41
c1ccc2[nH]c(CSc3nnc(-c4ccncc4)o3)nc2c1	-0.497
Cc1ccc(-c2c3c(=O)n(C)c(=O)n(C)c3cn2CCCN2CCOCC2)cc1	-0.414
CCOc1ccc(NC(=O)CN(C)S(=O)(=O)c2cccs2)cc1	-0.587
CCn1ncc(C2=NOC(C(=O)NCc3ccc(Cl)cc3)C2)c1C (stereo not given)	-0.421
CCOC(=O)C1CCCN(C(=O)c2ccc(CS(=O)(=O)Cc3ccccc3C)o2)C1 (stereo not given)	-0.595
CC(C)C(=O)Nc1nnc(CCc2nnc(NC(=O)C(C)C)s2)s1	-0.552

Each molecule was assayed against Voltage-gated potassium channel subunit beta-2 (Rattus norvegicus) (UniProt P62483) (assay: enhancers of rat Kvbeta2 NADPH turnover – biochemical, NADPH fluorescence, primary screen (AID 623;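 active means NADPH fluorescence slope more negative than the mean of all samples by about 3 SD, 99.7% confidence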;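 further: fluorescence intensity change per second fitted from 20 to 320 s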)). Conditions: Recombinant KvBeta, NADPH fluorescence decrease slope, 10 min; at 10 µM; stronger effect = lower value.

SMILES	NADPH fluorescence slope
Cc1nc2ccccc2c(=O)n1NC(=O)c1c(O)c2c(n(CC(C)C)c1=O)CCCC2	-5e-05
CCN(CC)C(=O)C1=C(C)NC(=O)NC1c1c(F)cccc1Cl (stereo not given)	-0.000194
COc1ccccc1OCc1ccc(C(=O)OCC2CCCO2)o1 (stereo not given)	-0.000334
Cc1nc(CNS(=O)(=O)c2ccc3c(c2)OCCO3)cs1	-2.7e-05
c1ccc(CC2CCN(Cc3nc(-c4ccccc4)no3)CC2)cc1	-1.9e-05
CC(C)(C)OC(=O)N1CCCC1C(=O)N1CCCC1C(=O)N1CCCC1C(=O)O (stereo not drawn) (Boc-Pro-Pro-Pro-OH; configuration not given here)	-4.7e-05
Cc1[nH]c(=O)[nH]c(=O)c1S(=O)(=O)N1CCN(c2cccc(Cl)c2)CC1	-1.8e-05
Cc1csc(SCC(=O)NC(=O)NCc2ccccc2)n1	9.9e-05
O=C1CC(N2CCC(C(=O)N3CCCCC3)CC2)C(=O)N1 (stereo not given)	-3.8e-05
COc1ccc(S(=O)(=O)NC2CCCCC2)c(C)c1C	1.8e-05
O=C(NCc1ccccn1)c1ccc2nc(-c3ccco3)c(-c3ccco3)nc2c1	-2.5e-05
CN1CCCN(C(=O)c2cc(=O)[nH]c3ccccc23)c2nc3ccccc3nc21	-0.000122
COc1cc2c(cc1OC)CN(C(=O)COc1ccc(C#N)cc1)CC2	-4.9e-05
Cc1noc(C)c1C(=O)OCC(=O)Nc1ccccc1C(=O)NC(C)c1ccccc1 (stereo not given)	-0.000106
CCc1c(C)nc(N2CCN(Cc3ccccc3)CC2)[nH]c1=O	2.9e-05
CCOc1ccc(CCNC(=O)CCc2nc(-c3ccc(OC)cc3)no2)cc1OCC	3.2e-05
O=C(O)CCCNS(=O)(=O)c1ccc(NCc2ccccc2)c(C(=O)O)c1	-5e-05
CN1CCN(C(=O)c2ccccc2N(Cc2ccccc2)S(C)(=O)=O)CC1	-6.8e-05
Cc1nc(=S)n(-c2ccccc2)[nH]1	-1.9e-05
Cc1ccc(S(=O)(=O)Cc2ccc(C(=O)NCCCN3CCN(C)CC3)o2)cc1	1.7e-05

SMILES	NADPH fluorescence slope
COc1cccc(-n2c(C)nc3c(cnn3-c3ccc(Cl)cc3)c2=O)c1	7.6e-06
CC1(C)CC(=O)C(C=NCCc2ccc(S(N)(=O)=O)cc2)=C(O)C1	-8.3e-05
Cc1oc(-c2ccccc2)cc1C(N)=O	-1.8e-05
O=C(Nc1ccc(N2CCOCC2)c(F)c1)c1ccncc1	8.4e-05
COCn1c(COc2ccccc2)nc2ccccc21	-1.5e-05
COc1ccc(OC)c(C2=NOC(C(=O)NCCN3CCOCC3)C2)c1 (stereo not given)	3.7e-06
Cc1cc(C(=O)Nc2cc(C)n(Cc3ccc(Cl)cc3)n2)no1	-1.4e-05
Cc1cc(C(=O)CSCc2nnc3n(CCC(C)C)c(=O)c4ccccc4n23)c(C)n1C	3.1e-06
COc1ccc(-c2[nH]nc3c2C(c2ccccc2OC(=O)N2CCOCC2)C(C#N)=C(N)O3)cc1 (stereo not given)	-3.5e-05
COC(=O)c1ccccc1NC(=O)Nc1cc(C)cc(C)n1	-2.5e-05
CCOC(=O)C1CCCN(Cc2nc(N)nc(Nc3ccccc3)n2)C1 (stereo not given)	-4.6e-05
COCC(=O)Nc1sc2c(c1C(=O)OC)C(C(=O)OC)CC2 (stereo not given)	7e-05
Cc1ccnc(NC(=O)CCC(=O)N(CC(=O)NC2CCCCC2)c2cccc(C)c2C)c1	3.3e-05
Cc1ccc(NC(=O)C2CCCN2C(=O)Oc2ccccc2)cc1 (stereo not given)	-6.8e-06
c1ccc2[nH]c(CSc3nnc(-c4ccncc4)o3)nc2c1	1e-06
Cc1ccc(-c2c3c(=O)n(C)c(=O)n(C)c3cn2CCCN2CCOCC2)cc1	2.2e-05
CCOc1ccc(NC(=O)CN(C)S(=O)(=O)c2cccs2)cc1	-3.3e-05
CCn1ncc(C2=NOC(C(=O)NCc3ccc(Cl)cc3)C2)c1C (stereo not given)	2.6e-05
CCOC(=O)C1CCCN(C(=O)c2ccc(CS(=O)(=O)Cc3ccccc3C)o2)C1 (stereo not given)	4.2e-06
CC(C)C(=O)Nc1nnc(CCc2nnc(NC(=O)C(C)C)s2)s1	1.7e-05
